Reference: PubChem BioAssay (NCATS)
Records with an inconclusive call do not appear. Calls of active or inactive are those of the source. Calls follow the shape of the dose curve; as a rule, active = well fitted curve in the direction sought with a large enough effect; inconclusive = small, poorly fitted or top-dose-only effect, or another doubt; inactive = no such curve, though single readings can be large; an effect the other way counts as inactive or inconclusive.

Tests used:
[1] = tested on: Zika virus NS2B-NS3 protease (linked construct); assay: Primary screen NINDS Rhodamine qHTS for Zika virus inhibitors (AID 1347160); also: nearly all actives have a fitted effect of over 55% in size; also: potency is read from the fitted curve at half-maximal effect
Method in brief: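 Aprotinin served as in-plate control. Conditions: 25 nM linked NS2B-NS3, pH 8.0 Tris buffer, titrated compounds, 15 min preincubation and 15 min reaction with 1.5 microM Rhod110 substrate at room temperature.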

[2] = OV-SAHO Cancer Cell Toxicity qHTS against the NCATS CANVASS Library (AID 1347348); also: nearly all actives have a fitted effect of over 55% in size; also: potency is read from the fitted curve at half-maximal effect
Method in brief: (§1)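 Per well, 1000 cells; exposure 72 h with compound at 11 final concentrations; readout CellTiter-Glo luminescence.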

[3] = SW1088 Cancer Cell Toxicity qHTS against the NCATS CANVASS Library (AID 1347350); also: nearly all actives have a fitted effect of over 75% in size; also: potency is read from the fitted curve at half-maximal effect
Method in brief: as §1

[4] = U-118MG Cancer Cell Toxicity qHTS against the NCATS CANVASS Library (AID 1347351); also: potency is read from the fitted curve at half-maximal effect; as to activity change, negative = cytotoxicity: series mostly up to about 38 µM; % is scaled to controls: 0 for no effect and ±100 for the full control effect
Method in brief: as §1

[5] = A2780 Cisplatin Sensitive Ovarian Cancer Cell Toxicity qHTS against the NCATS CANVASS Library (AID 1347353); also: nearly all actives have a fitted effect of over 60% in size; also: potency is read from the fitted curve at half-maximal effect
Method in brief: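 Quantitative HTS format: eleven compound concentrations applied to pre-seeded cells, 72 h incubation at 37 °C, then ATP detection by luminescence.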

[6] = UWB1.289-WTBRCA1 Cancer Cell Toxicity qHTS against the NCATS CANVASS Library (AID 1347354); also: potency is read from the fitted curve at half-maximal effect
Method in brief: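 Using an ATP-based luminescent reagent after three days of treatment, toxicity is scored across an eleven-concentration range in wells holding 1000 cells each.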

[7] = molecular target: Luciferin 4-monooxygenase (Photinus pyralis) (UniProt P08659); assay: Firefly luciferase counterscreen qHTS: Assay Interference Panel against the NCATS CANVASS Library (AID 1347363); also: series mostly up to about 57 µM; 0% is about no effect
Chain of Luciferin 4-monooxygenase (Photinus pyralis) (P08659 whole entry, looked up): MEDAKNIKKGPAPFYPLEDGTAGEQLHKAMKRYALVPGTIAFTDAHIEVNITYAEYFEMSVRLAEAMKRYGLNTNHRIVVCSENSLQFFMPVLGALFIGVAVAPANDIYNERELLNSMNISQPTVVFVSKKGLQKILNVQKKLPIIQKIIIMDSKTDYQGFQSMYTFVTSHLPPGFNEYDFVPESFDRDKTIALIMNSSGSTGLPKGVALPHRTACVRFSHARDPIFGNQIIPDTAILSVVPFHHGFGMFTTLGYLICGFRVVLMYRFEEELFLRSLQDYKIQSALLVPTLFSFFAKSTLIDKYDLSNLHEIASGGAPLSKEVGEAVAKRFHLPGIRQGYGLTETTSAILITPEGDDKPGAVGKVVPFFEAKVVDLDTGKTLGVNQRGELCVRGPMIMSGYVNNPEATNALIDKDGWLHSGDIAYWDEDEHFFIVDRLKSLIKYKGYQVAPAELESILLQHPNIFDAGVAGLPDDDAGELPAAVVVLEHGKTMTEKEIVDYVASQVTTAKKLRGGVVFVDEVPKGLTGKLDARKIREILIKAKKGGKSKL
Method in brief: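 Purified P. pyralis luciferase was added to compounds (11-point series) preincubated 15 min at room temperature with substrate containing 0.013 mM D-luciferin and 0.013 mM ATP; luminescence was read after 5 min.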

[8] = KB-8-5-11 Cancer Cell Toxicity qHTS against the NCATS CANVASS Library (AID 1347364); also: nearly all actives have a fitted effect of over 75% in size; also: potency is read from the fitted curve at half-maximal effect
Method in brief: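 Luminescent ATP signal (CellTiter-Glo, 10 min at room temperature) measured cell survival of KB-8-5-11 after 72 hr compound treatment. For confirmation, the cells were also grown with 1uM tariquidar.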

[9] = MCF7 Cancer Cell Toxicity qHTS against the NCATS CANVASS Library (AID 1347369); as to activity change, negative = cytotoxicity: series mostly up to about 46 µM; % is scaled to controls: 0 for no effect and ±100 for the full control effect
Method in brief: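 Luminescent ATP signal (CellTiterGlo) served as the cytotoxicity read-out after MCF7 breast cancer cells had been incubated 72 hr at 37C with natural products in an 11-point titration.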

[10] = qHTS for Hypoxia signaling pathway (HIF-1) antagonists against the NCATS CANVASS Library (AID 1347374); also: nearly all actives have a fitted effect of over 60% in size; also: potency is read from the fitted curve at half-maximal effect
Method in brief: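 Beta-lactamase reporter under HRE control in ME-180 cells; CoCl2 stimulus (60 uM solution as added), compounds 11-pt qHTS, 17 h 37C. CCF4 dye 2 h RT, 460/530 nm emission. CellTiter-Glo viability in same wells.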

[11] = qHTS for Antimalaria activity screened against the NCATS CANVASS Library (AID 1347380); also: nearly all actives have a fitted effect of over 40% in size; also: potency is read from the fitted curve at half-maximal effect;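 as to activity change, negative = inhibition: Plasmodium falciparum strain Dd2 asexual parasites grown in red blood cells; series mostly up to about 29 µM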
Method in brief: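 Measures proliferation or cytotoxicity against Dd2 blood stages in 72 h cultures, 11-point qHTS dosing, with SYBR Green fluorescence as read-out; dihydroartemisinin titration served as control.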

[12] = qHTS for inhibitors of Wild type Zika virus screened against the NCATS CANVASS Library (AID 1347396);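 also: ATP luminescence of surviving cells so rescue from viral cell killing; series mostly up to about 46 µM; % is scaled to controls: 0 for no effect and ±100 for the full control effect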
Method in brief: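 Vero 766 cells, 1000/well, o/n attach; cpds pin-transferred (11-pt qHTS); WT Zika added; 72 h, 37C, 5% CO2; CellTiter Glo lumi. Uninfected + vehicle = 100% inhibition.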

[13] = Viability qHTS for inhibitors of the SERCaMP assay screened against the NCATS CANVASS Library (AID 1347400); also: nearly all actives have a fitted effect of over 70% in size; also: potency is read from the fitted curve at half-maximal effect
Method in brief: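 Measures loss of viability in SERCaMP reporter SH-SY5Y cells treated for 48 h with compounds; luminescent ATP detection by CellTiter-Glo.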

[14] = Redox Reaction Profiling qHTS: Assay Interference Panel against the NCATS CANVASS Library (AID 1347401); also: potency is read from the fitted curve at half-maximal effect;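 as to activation (redox signal): 100% = activation by 2 µM chloranil control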
Method in brief: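 Quantitative HTS over an 11-point series was run in HEPES pH 7.3 with 50 mM NaCl, 200 uM DTT and 5 uM resazurin. Initial and 15-min resorufin fluorescence readings were taken.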

[15] = OV-KATE Cancer Cell Toxicity qHTS against the NCATS CANVASS Library (AID 1347345); also: % is scaled to controls: 0 for no effect and ±100 for the full control effect
Method in brief: as §1

[16] = HEK293 18hr Apoptosis Induction qHTS against the NCATS CANVASS Library (AID 1347357); also: 0% is about no effect
Method in brief: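 Caspase-3/7 luminescence (DEVD substrate, Caspase-Glo) after 18 h compound exposure of HEK293 cells, 500 cells/well; 11-point series; doxorubicin titration as control.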

[17] = HPAF-II 12hr Apoptosis Induction qHTS against the NCATS CANVASS Library (AID 1347358); also: 0% is about no effect
Method in brief: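 Twelve-hour compound exposure of HPAF-II cells in DMEM with 10% FBS, then luminescent Caspase-Glo 3/7 detection after 15 min at room temperature; doxorubicin control.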

[18] = SDT Cancer Cell Toxicity qHTS against the NCATS CANVASS Library (AID 1347365); also: nearly all actives have a fitted effect of over 60% in size; also: potency is read from the fitted curve at half-maximal effect
Method in brief: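 Canine SDT glioma cell toxicity was scored by ATP-dependent luminescence after a 72 hr incubation with an 11-point compound series.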

[19] = qHTS for activators of Nrf2/ARE signaling pathway screened against the NCATS CANVASS Library (AID 1347391); also: nearly all actives have a fitted effect of over 60% in size; also: potency is read from the fitted curve at half-maximal effect; as to activation: 0% is about no effect
Method in brief: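 Activation of Nrf2/ARE was scored in ARE-bla HepG2 cells after 16 h compound exposure using CCF4 beta-lactamase fluorescence ratio readings.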

[20] = HEK293 12hr Apoptosis Induction qHTS against the NCATS CANVASS Library (AID 1347361); also: 0% is about no effect
Method in brief: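 500 HEK293 cells/well; cpds pin-transferred, 11-pt conc series; 12 h, 37 degrees C/5% CO2; Caspase-Glo 3/7 added, 15 min RT dark; luminescence.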

CCCc1c2c([nH]c(=O)c1C)C(=O)c1[nH]c(=O)c(C)c(CCC)c1C2=O
inactive: Potency [4] | Potency [7] | Potency [8] | Potency [9] | outcome [12] | Potency [13]
active: Potency [1] 34.9 µM | Potency [2] 11.8 µM | Potency [3] 8.41 µM | Potency [5] 14.8 µM | Potency [6] 7.47 µM | Potency [10] 9.41 µM | Potency [11] 11.8 µM | Potency [14] 0.857 µM

CC(C)=CCCC(C)(O)[C@H]1CC=C(C)C(O)C1 (stereo partly drawn)
inactive: Potency [15] | Potency [2] | Potency [3] | Potency [4] | Potency [5] | Potency [6] | Potency [16] | Potency [17] | Potency [7] | Potency [8] | Potency [18] | Potency [9] | Potency [10] | Potency [19] | outcome [12] | Potency [13] | Potency [14]

COC(=O)C1=C[C@]23C[C@@H](C)CC[C@@H]2[C@@]2(C)CC[C@@H](C(C)C)[C@@](O)(O3)[C@@H]12
inactive: Potency [4] | Potency [7] | Potency [9] | Potency [10] | Potency [13] | Potency [14]
active: Potency [1] 44 µM | Potency [8] 18.7 µM

C/C=C1/CN2C3CC1C1C=CC(=O)N4c5ccccc5[C@@]3(C[C@@H]2C2=C[C@H]3C5CC6N(CC[C@@]67c6ccccc6N(C2=O)[C@@H]37)C/C5=C/C)[C@H]14 (stereo partly drawn)
active: Potency [1] 15.6 µM | Potency [3] 13.3 µM | Potency [4] 11.9 µM | Potency [5] 11.8 µM | Potency [6] 16.7 µM | Potency [8] 9.35 µM | Potency [18] 10.5 µM | Potency [10] 9.41 µM | Potency [11] 1.06 µM | Potency [19] 3.31 µM | Potency [13] 19.1 µM
inactive: Potency [7]

C[C@@H]1CC[C@]2(C(=O)O)CC[C@]3(C)C(=C2[C@H]1C)CC[C@@H]1[C@@]2(C)CC[C@H](O)C(C)(C)[C@@H]2CC[C@]13C
inactive: Potency [5] | Potency [16] | Potency [17] | outcome [20] | Potency [7] | Potency [8] | Potency [18] | Potency [9] | Potency [19] | outcome [12] | Potency [14]
active: Potency [1] 34.9 µM | Potency [2] 11.8 µM | Potency [3] 23.7 µM

CO/C=C/C(=O)c1cc2cnc3c(N)cc(=NC(=O)C(C)C)c([nH]1)c23
active: Potency [1] 17.5 µM | Potency [2] 0.0375 µM | Potency [5] 0.0296 µM | Potency [8] 0.296 µM | Potency [18] 0.372 µM | Potency [10] 0.0334 µM | Potency [13] 0.381 µM
inactive: Potency [16] | Potency [7] | Potency [9] | Potency [11] | Potency [19] | Potency [14]

CC[C@H](O)CCCCC[C@@H]1NC(=O)[C@H]2CCCCN2C(=O)[C@H]([C@H](C)CC)NC(=O)[C@H](Cc2cn(OC)c3ccccc23)NC1=O
inactive: Potency [6] | Potency [7] | Potency [8] | Potency [9] | Potency [10] | Potency [19] | Potency [13]
active: Potency [1] 15.6 µM | Potency [4] 13.3 µM | Potency [5] 23.5 µM | Potency [11] 1.49 µM

O=C1c2c(O)cc(O)cc2OC(c2ccc(O)cc2)C1O (stereo not drawn)
active: Potency [11] 0.0053 µM
inactive: Potency [15] | Potency [2] | Potency [3] | Potency [4] | Potency [5] | Potency [6] | Potency [16] | Potency [17] | Potency [7] | Potency [8] | Potency [18] | Potency [9] | Potency [19] | outcome [12] | Potency [13] | Potency [14]

COc1c(O)cc2c(c1O)C(=O)c1c(coc1C)C2=O
inactive: Potency [2] | Potency [6] | Potency [16] | Potency [17] | outcome [20] | Potency [7] | Potency [8] | Potency [9] | outcome [12] | Potency [13]
active: Potency [1] 9.84 µM | Potency [10] 14.9 µM | Potency [19] 7.41 µM

COC(=O)c1cc2cc3c(c(O)c2c(=O)o1)OC1(CC3)CC2=C(O1)C(=O)c1c(O)c(OC)cc(OC)c1C2=O (stereo not drawn)
active: Potency [1] 2.47 µM | Potency [3] 13.3 µM | Potency [5] 20.9 µM | Potency [10] 14.9 µM | Potency [19] 10.5 µM
inactive: Potency [4] | Potency [16] | Potency [17] | Potency [11]

COc1ccc([C@@H]2CC(=O)c3c(cc(O)c(C/C=C(\C)CCC=C(C)C)c3O)O2)cc1
active: Potency [1] 7.2 µM
inactive: activity change, negative = cytotoxicity [2] -12.7% [at 7.64 µM] | outcome [4] inactive [at 7.64 µM] | activity change, negative = cytotoxicity [6] -3.16% [at 7.64 µM] | caspase activation [16] 0.682% [at 9.19 µM] | caspase activation [17] 1.72% [at 9.19 µM] | activity change, negative = inhibition [7] -12.4% [at 11.5 µM] | activity change, negative = cytotoxicity [18] 0.771% [at 9.19 µM] | activity change, negative = cytotoxicity [9] -4.45% [at 9.17 µM] | activity change, negative = inhibition [10] 8.62% [at 7.64 µM] | activity change, negative = cytotoxicity [13] -0.051% [at 18.4 µM] | activation (redox signal) [14] -16.9% [at 11.4 µM]

C/C(=C\[C@H](C)C(=O)C[C@H](O)CC1CC(=O)NC(=O)C1)[C@@H]1OC(=O)CCCC/C=C/C[C@@H](O)[C@@H]1C
inactive: Potency [1] | Potency [3] | Potency [16] | Potency [17] | Potency [7] | Potency [8] | Potency [9] | outcome [12] | Potency [14]
active: Potency [5] 2.35 µM | Potency [18] 1.66 µM | Potency [10] 4.72 µM | Potency [11] 4.72 µM

CC1=C2CC[C@]3(C)[C@H](CC=C4[C@@H]5CC(C)(C)CC[C@@H]5C(=O)[C@H](O)[C@]43C)[C@@]2(C)C=C(O)C1=O
inactive: Potency [6] | Potency [16] | Potency [17] | outcome [20] | Potency [18] | Potency [9] | outcome [12] | Potency [13]
active: Potency [1] 39.2 µM | Potency [10] 9.41 µM

C=C[C@](Cl)(CBr)CCC=C(C)C
active: Potency [5] 20.9 µM
inactive: Potency [1] | Potency [3] | Potency [4] | Potency [6] | Potency [17] | outcome [20] | Potency [7] | Potency [8] | Potency [18] | Potency [10] | Potency [11] | outcome [12] | Potency [13] | Potency [14]
